Results taken from PubChem BioAssay (NCI).
Compounds without any hit were thinned out: in the full panel of roughly 83,000, 20% have a hit.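 Treatment: one concentration, 48 hours, 96-well format. Scoring: percent growth, with anything below 10 considered active.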 Values without a mark were called inactive. The source made the active and inactive calls.

The compounds below were run on HL-60(TB) leukemia (assay: NCI-60 one-dose screen, 48 h (100 = growth as untreated, 0 = no growth, -100 = all killed)). Settings: 10 µM unless noted.

| SMILES | growth |
| --- | --- |
| C=CCn1cc(-c2nc3ccccc3s2)c2cc(-c3ccc4c5c(cccc35)C(=O)N(CCO)C4=O)ccc21 | 101% |
| COC(=O)c1c2c(c(C)[n+]([O-])c1C)C(=O)C(NCCN1CCOCC1)=CC2=O | 52.4% |
| O=C(NC1CCCCC1)C(c1cccs1)N(CCc1ccccc1)C(=O)c1ccco1 (centres undefined) | 100% |
| CCN1/C(=C/C=C/c2n(-c3ccccc3)c3ccc(-c4nc5ccccc5s4)cc3[n+]2CC)N(c2ccccc2)c2ccc(-c3nc4ccccc4s3)cc21 | 6.43% (active) |
| COC(=O)/C=C1\SC(=Nc2ccc(C(F)(F)F)cc2)N(CCc2c[nH]c3ccccc23)C1=O | -55.4% (active) |
| O=c1cc(-c2nccc3c2[nH]c2ccccc23)c2cc(Cl)ccc2o1 | 0.737% (active) |
| N#Cc1c(-c2cccc(F)c2)cc(-c2ccc(Br)s2)[nH]c1=O | 67% |
| CCN(CC)c1ccc(CNc2ccnc3ccccc23)cc1 | 33.6% |
| S=C(Cc1ccccc1)N1CCN(c2ccccc2Cl)CC1 | 92.1% |
| O=C1Nc2ccccc2C1=NC1CCCCC1 | 110% |
| CCOC(=O)Cc1cnc(N/N=C(\C)c2cc3ccccc3o2)s1 | 65.2% |
| COc1ccc(C(=O)c2ccccc2CN2C(=O)c3ccccc3C2=O)cc1 | 103% |
| COc1ccc(-c2nc3ccc(-c4nc5ccc(N6CCN(C)CC6)cc5[nH]4)cc3[nH]2)cc1OC | 49.1% |
| C=C1CC[C@@H]2[C@](C)(COC(C)=O)[C@H](OC(C)=O)CC[C@@]2(C)[C@@H]1CC(Nc1ccc(S(=O)(=O)Nc2nccc(C)n2)cc1)C1=CCOC1=O (some centres undefined) | -17.3% (active) |
